# Source: PubChem BioAssay (EPA / NIEHS)
# Results filed as inconclusive are left out. The source made the active and inactive calls. Rule for the calls, unless noted: active = hit-call score of the fitted dose curve at least 0.9, where 1 is the maximum; inconclusive = response in the unintended direction; inactive = score below 0.9.
# Tests used:
# [1] = target: rat Androgen Receptor (AR), Ar (gene 24208) (UniProt P15207); assay: NVS_NR_rAR: NovaScreen (NVS) Nuclear Receptor Binding Assay for rat Androgen Receptor (AR) (AID 2283366)
# rat Androgen Receptor (AR), Ar (gene 24208), sequence (P15207 whole entry, looked up): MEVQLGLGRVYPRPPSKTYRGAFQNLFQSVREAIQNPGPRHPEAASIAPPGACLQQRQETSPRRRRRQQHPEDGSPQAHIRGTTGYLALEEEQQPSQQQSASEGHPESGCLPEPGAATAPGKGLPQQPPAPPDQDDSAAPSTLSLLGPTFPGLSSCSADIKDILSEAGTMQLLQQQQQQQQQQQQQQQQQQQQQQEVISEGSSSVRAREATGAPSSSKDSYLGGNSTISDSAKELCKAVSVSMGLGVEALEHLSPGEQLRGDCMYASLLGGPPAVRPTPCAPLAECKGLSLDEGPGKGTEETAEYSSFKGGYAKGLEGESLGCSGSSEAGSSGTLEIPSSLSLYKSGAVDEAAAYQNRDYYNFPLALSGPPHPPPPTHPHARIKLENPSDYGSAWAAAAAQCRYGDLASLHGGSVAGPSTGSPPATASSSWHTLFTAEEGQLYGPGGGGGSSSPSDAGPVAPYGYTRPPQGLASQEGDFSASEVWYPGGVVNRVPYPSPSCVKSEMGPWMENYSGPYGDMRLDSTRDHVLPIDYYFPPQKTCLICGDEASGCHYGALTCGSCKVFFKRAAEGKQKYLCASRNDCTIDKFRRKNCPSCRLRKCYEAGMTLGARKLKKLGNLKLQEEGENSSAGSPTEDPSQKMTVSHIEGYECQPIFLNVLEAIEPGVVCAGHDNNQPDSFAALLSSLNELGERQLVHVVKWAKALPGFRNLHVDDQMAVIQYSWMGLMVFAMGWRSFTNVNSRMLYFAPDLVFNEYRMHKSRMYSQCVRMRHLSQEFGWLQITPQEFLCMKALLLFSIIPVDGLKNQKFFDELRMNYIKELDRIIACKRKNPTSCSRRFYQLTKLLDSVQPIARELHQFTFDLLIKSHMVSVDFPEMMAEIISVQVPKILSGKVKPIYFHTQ
# How it was run: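 Cell-free radioligand binding on extracts of prostate from testosterone-pretreated rats, read by filter-based scintillation counting 18 h after dosing. Loss of bound signal fitted positively versus DMSO; primary screen in duplicate at 25 uM, actives followed up in concentration series.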
# [2] = CCTE_Deisenroth_AIME_96WELL_CTox_Active: Cytotoxicity Assessment (CTOX) in CCTE's 96-well Estrogen Receptor Transactivation Assay with AIME metabolic competence (metabolism positive), Deisenroth Lab (AID 2284028)
# How it was run: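 Chemicals (0.002–200 uM) were first incubated 2 h with alginate-immobilized phenobarbital/beta-naphthoflavone-induced male rat liver S9; conditioned medium then went onto VM7Luc4E2 cells for 24 h, with viability read by protease-substrate fluorescence, fitted bidirectionally.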
# [3] = CCTE_Deisenroth_AIME_96WELL_CTox_Inactive: Cytotoxicity Assessment (CTOX) in CCTE's 96-well Estrogen Receptor Transactivation Assay without AIME metabolic competence (metabolism negative), Deisenroth Lab (AID 2284029)
# How it was run: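 Chemicals (0.002 - 200 uM, 10 points) incubated 2 h with alginate-water microspheres (no S9), then medium moved onto VM7Luc4E2 cells for 24 h. Viability by protease-substrate cleavage to fluorescent probe; bidirectional fitting.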
# [4] = target: human Caspase 5 (CASP5), CASP5 (gene 838) (UniProt P51878); assay: NVS_ENZ_hCASP5: NovaScreen (NVS) Enzymatic Assay for human Caspase 5 (CASP5) (AID 2283137)
# human Caspase 5 (CASP5), CASP5 (gene 838), sequence (P51878 whole entry, looked up): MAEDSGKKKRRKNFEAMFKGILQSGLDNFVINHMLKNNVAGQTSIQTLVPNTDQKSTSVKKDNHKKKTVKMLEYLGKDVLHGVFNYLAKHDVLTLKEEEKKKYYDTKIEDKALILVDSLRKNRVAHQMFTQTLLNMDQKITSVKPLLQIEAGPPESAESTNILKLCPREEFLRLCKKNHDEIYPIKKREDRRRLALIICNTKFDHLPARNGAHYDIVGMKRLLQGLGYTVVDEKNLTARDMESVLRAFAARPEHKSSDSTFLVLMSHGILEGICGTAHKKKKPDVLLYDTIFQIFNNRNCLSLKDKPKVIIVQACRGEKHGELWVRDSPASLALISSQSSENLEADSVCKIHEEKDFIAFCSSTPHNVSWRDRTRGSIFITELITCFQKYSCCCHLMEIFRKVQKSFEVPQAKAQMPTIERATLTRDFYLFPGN
# How it was run: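 Recombinant human caspase 5 expressed in E. coli, fluorogenic substrate, fluorescence read 2 h after dosing. Single-point 25 uM duplicate screen, then concentration-response to maximum 50 uM for actives; DMSO baseline.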
# [5] = target: human Dual Specificity Protein Phosphatase 3 (DUSP3), DUSP3 (gene 1845) (UniProt P51452); assay: NVS_ENZ_hDUSP3: NovaScreen (NVS) Enzymatic Assay for human Dual Specificity Protein Phosphatase 3 (DUSP3) (AID 2283152);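 note: phosphatase activity of recombinant human DUSP3 on a fluorogenic substrate without cells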
# human Dual Specificity Protein Phosphatase 3 (DUSP3), DUSP3 (gene 1845), sequence (P51452 whole entry, looked up): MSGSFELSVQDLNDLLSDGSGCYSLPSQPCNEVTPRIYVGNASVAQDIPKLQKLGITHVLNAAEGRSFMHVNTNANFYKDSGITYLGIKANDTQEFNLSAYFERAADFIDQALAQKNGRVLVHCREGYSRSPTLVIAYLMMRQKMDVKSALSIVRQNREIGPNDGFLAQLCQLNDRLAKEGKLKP
# How it was run: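 Cell-free assay with recombinant human DUSP3 and fluorogenic substrate, read by fluorescence intensity. Primary screen ran duplicate at 25 uM; actives followed up in concentration series; loss of signal versus DMSO scored.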
# [6] = UKN5_HCS_SBAD2_cell_viability: Viability Assessment in the University of Konstanz (UKN) Leist Lab Neurite Outgrowth Assay in human iPSC-derived immature Dorsal Root Ganglia Neurons (UKN5) (AID 2284056; active = hit-call score of the fitted dose curve at least 0.9, where 1 is the maximum; inactive = score below 0.9)
# How it was run: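 iPSC-derived immature peripheral neurons (SBAD2) seeded on Matrigel with CHIR99021, SU5402 and DAPT, dosed 1 h later for 24 h. Viability from Hoechst H-33342 and calcein-AM live staining, high-content imaging; bidirectional fit versus DMSO.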
# [7] = UKN5_HCS_SBAD2_neurite_outgrowth: University of Konstanz (UKN) Leist Lab Neurite Outgrowth Assay in human iPSC-derived immature Dorsal Root Ganglia Neurons (UKN5) (AID 2284070; active = hit-call score of the fitted dose curve at least 0.9, where 1 is the maximum; inactive = score below 0.9); details: actives raise or lower the signal
# How it was run: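 SBAD2 iPSC-derived immature peripheral neurons on Matrigel, 100.000 cells/cm2, medium with CHIR99021 (1.5 uM), SU5402 (5 uM), DAPT (5 uM); compound added 1 h post-seeding for 24 h. Calcein-AM neurite area by high-content imaging; Hoechst H-33342 viability; bidirectional fit vs DMSO.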
# [8] = CCTE_Mundy_HCI_Cortical_NOG_NeuronCount: CCTE's Neurite Outgrowth Assay in rat cortical cells for Neuron Count, Mundy Lab (AID 2284236);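 note: neurons counted by imaging betaIII-tubulin and Hoechst stained cortical cells; cells exposed to compound for about 48 hours before fixation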
# How it was run: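 Read-out: neuron number by high-content imaging of betaIII-tubulin (Alexa Fluor-488) and Hoechst-labelled rat primary cortical cells.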
# [9] = test system: IYD (gene 389434); assay: CCTE_GLTED_hIYD: CCTE's human Iodotyrosine Deiodinase (xIYD) Inhibition Assay, Great Lakes Toxicology and Ecology Division (GLTED) Lab (AID 2284317);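 note: cell-free human IYD enzyme made in baculovirus insect cells; iodide freed from monoiodotyrosine measured by cerium arsenite color change at 420 nm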
# How it was run: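 hIYD: baculovirus-expressed human IYD deiodinated monoiodotyrosine for 3 h with test chemical; free iodide was measured by Sandell-Kolthoff absorbance at 420 nm and normalized to MNT and DMSO/NaOH controls.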
# [10] = target: Glucocorticoid receptor (Homo sapiens) (UniProt P04150); assay: NVS_NR_hGR: NovaScreen (NVS) Nuclear Receptor Binding Assay for human Glucocorticoid Receptor (GR) (AID 2283363);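 note: activity is loss of specific radioligand binding signal relative to DMSO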
# Glucocorticoid receptor (Homo sapiens), sequence (P04150 whole entry, looked up): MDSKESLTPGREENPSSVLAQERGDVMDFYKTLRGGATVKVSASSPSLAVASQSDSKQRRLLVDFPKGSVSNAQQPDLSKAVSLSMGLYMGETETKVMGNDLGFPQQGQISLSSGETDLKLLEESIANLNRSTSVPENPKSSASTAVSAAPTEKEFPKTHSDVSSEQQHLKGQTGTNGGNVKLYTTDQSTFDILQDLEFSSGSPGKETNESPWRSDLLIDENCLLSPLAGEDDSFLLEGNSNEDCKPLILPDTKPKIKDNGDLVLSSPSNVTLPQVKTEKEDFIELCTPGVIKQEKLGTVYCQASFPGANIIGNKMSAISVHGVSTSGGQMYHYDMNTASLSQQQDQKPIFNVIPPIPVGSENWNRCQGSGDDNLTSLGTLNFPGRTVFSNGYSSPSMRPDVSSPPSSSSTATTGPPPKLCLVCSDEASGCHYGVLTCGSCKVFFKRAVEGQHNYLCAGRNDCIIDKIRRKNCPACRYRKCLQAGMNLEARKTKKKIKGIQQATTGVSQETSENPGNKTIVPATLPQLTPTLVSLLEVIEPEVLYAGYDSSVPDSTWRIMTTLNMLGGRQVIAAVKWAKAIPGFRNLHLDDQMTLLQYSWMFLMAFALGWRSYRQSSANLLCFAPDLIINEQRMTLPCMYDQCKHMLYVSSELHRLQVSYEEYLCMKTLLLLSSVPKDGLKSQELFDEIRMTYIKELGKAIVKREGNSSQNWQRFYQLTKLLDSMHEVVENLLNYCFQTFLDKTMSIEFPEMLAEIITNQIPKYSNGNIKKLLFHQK
# How it was run: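 Cell-free radioligand displacement assay on extracted human GR, read 16 h after dosing by filter-based scintillation counting. Screened in duplicate at 25 uM, then concentration series for actives; loss of signal versus DMSO baseline.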
# [11] = target: PGR (gene 5241) (UniProt P06401); assay: TOX21_PR_BLA_Followup_Antagonist_ratio: Tox21 HEK293 Progesterone Receptor (PR) Antagonism Beta-lactamase Follow-Up Assay, Ratio (AID 2283934)
# PGR (gene 5241), sequence (P06401 whole entry, looked up): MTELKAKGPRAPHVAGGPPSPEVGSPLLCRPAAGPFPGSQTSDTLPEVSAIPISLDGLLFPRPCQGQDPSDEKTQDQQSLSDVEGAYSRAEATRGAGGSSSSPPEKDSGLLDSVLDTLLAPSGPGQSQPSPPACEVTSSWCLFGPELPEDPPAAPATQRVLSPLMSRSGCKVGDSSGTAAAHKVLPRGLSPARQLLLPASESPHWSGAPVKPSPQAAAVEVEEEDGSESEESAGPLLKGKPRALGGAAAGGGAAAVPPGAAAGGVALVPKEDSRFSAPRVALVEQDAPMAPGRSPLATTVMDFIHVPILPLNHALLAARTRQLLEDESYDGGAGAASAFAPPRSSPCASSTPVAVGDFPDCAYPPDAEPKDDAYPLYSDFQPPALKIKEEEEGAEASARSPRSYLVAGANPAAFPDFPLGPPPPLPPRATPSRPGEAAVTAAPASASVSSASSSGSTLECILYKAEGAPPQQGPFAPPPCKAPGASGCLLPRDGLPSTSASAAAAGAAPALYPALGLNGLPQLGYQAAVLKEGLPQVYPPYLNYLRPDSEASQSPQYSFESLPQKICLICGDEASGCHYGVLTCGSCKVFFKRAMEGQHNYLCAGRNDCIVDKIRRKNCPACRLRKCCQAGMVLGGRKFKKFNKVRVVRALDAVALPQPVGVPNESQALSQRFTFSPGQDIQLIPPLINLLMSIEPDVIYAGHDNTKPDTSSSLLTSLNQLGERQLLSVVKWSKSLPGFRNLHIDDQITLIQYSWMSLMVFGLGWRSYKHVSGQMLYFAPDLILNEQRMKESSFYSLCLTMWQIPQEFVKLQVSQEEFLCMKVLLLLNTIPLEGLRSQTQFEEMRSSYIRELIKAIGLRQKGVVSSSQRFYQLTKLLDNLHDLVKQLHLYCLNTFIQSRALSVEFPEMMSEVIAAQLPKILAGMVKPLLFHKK
# How it was run: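 PR-UAS-bla HEK293T cells, 3,000/well in 2% charcoal-stripped FBS, given compound plus 1nM R5020 agonist for 16 hr at 37C. Beta-lactamase FRET substrate 2 hours, ratio cleaved/uncleaved fluorescence; viability by CellTiter-Glo in same wells.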
# [12] = target: PGR (gene 5241) (UniProt P06401); assay: TOX21_PR_LUC_Followup_Antagonist: Tox21 HEK293 Progesterone Receptor (PR) Antagonism Luciferase Follow-Up Assay (AID 2283938);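 note: curve fitted upward as signal gain over DMSO baseline despite antagonist label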
# How it was run: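 Luciferase reporter in HEK293-PR-A-luc cells: 16 h compound treatment at 37C, ONE-Glo luminescence detection, DMSO as negative control and baseline.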
# [13] = target: Estrogen receptor (Homo sapiens) + Estrogen receptor beta (Homo sapiens) (UniProt P03372+Q92731); assay: OT_ER_ERaERb_0480: Odyssey Thera (OT) 8-hour HEK293T Protein-Complementation Assay for Estrogen Receptor-alpha/-beta Heterodimer (AID 2283352)
# How it was run: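 Human HEK293T cells were treated for 8 hours and receptor heterodimerisation was detected through reconstitution of a fluorescent reporter split between ER-alpha and ER-beta ligand-binding domains. Activity was analysed as gain of signal against DMSO.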
# [14] = TOX21_TR_RXR_BLA_Agonist_Followup_viability: Viability Assessment in the Tox21 Thyroid Hormone Receptor beta Retinoid X Receptor alpha (RXRa) Agonism Beta-lactamase (BLA) Follow-Up Assay (AID 2283970)
# How it was run: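 RXRa-UAS-bla HEK293T cells, 2,500/well in phenol red-free DMEM with 2% charcoal-stripped FBS, dosed for 16 h at 37C. Viability measured by CellTiter-Glo ATP luminescence; fitted bidirectionally against DMSO baseline, loss of signal indicating cytotoxicity.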
# [15] = target: human Beta-secretase (BACE), BACE1 (gene 23621) (UniProt P56817); assay: NVS_ENZ_hBACE: NovaScreen (NVS) Enzymatic Assay for human Beta-secretase (BACE) (AID 2283140);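 note: hits are inhibitors that reduce fluorescent substrate signal versus DMSO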
# human Beta-secretase (BACE), BACE1 (gene 23621), sequence (P56817 whole entry, looked up): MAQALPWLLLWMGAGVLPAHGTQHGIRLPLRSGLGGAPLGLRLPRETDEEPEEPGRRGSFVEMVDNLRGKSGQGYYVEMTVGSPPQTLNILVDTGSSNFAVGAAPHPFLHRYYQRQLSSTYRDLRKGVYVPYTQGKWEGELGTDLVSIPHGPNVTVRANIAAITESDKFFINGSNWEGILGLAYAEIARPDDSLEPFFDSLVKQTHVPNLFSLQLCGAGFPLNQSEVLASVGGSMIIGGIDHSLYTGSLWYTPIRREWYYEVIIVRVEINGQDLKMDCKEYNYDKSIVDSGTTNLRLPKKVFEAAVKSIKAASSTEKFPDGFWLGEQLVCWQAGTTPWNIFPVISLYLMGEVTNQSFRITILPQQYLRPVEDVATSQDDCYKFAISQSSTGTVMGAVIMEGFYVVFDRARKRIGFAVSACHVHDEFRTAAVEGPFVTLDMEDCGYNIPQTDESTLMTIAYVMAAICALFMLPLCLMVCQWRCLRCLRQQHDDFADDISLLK
# How it was run: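 Cell-free assay of recombinant Sf9-expressed human BACE with fluorescent substrate, read by fluorescence intensity after 1 h. Primary screen in duplicate at 25 uM; actives then run in concentration series; loss of signal relative to DMSO.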
# [16] = target: human Thromboxane A2 Receptor (TXA2), TBXA2R (gene 6915) (UniProt P21731); assay: NVS_GPCR_hTXA2: NovaScreen (NVS) G Protein-Coupled Receptor Assay for human Thromboxane A2 Receptor (TXA2) (AID 2283282);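 note: actives reduce bound radioligand signal relative to DMSO baseline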
# human Thromboxane A2 Receptor (TXA2), TBXA2R (gene 6915), sequence (P21731 whole entry, looked up): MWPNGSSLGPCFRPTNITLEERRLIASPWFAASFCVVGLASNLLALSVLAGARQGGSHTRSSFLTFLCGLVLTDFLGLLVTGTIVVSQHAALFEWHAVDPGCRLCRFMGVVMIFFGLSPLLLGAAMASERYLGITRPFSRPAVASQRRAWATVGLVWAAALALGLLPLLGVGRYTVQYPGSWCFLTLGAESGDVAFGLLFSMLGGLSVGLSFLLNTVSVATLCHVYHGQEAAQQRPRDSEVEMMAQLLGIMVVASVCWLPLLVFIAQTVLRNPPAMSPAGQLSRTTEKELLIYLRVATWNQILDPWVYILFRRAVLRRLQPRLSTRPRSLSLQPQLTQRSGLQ
# How it was run: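 Screening ran at 25 uM in duplicate, with concentration series for confirmed actives. Each test measures radioligand binding to human platelet protein after 1 h, cell-free, using filter-based scintillation detection of signal loss relative to DMSO.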
# [17] = target: human Adenosine A2a Receptor (AdoRA2a), ADORA2A (gene 135) (UniProt P29274); assay: NVS_GPCR_hAdoRA2a: NovaScreen (NVS) G Protein-Coupled Receptor Assay for human Adenosine A2a Receptor (AdoRA2a) (AID 2283256)
# human Adenosine A2a Receptor (AdoRA2a), ADORA2A (gene 135), sequence (P29274 whole entry, looked up): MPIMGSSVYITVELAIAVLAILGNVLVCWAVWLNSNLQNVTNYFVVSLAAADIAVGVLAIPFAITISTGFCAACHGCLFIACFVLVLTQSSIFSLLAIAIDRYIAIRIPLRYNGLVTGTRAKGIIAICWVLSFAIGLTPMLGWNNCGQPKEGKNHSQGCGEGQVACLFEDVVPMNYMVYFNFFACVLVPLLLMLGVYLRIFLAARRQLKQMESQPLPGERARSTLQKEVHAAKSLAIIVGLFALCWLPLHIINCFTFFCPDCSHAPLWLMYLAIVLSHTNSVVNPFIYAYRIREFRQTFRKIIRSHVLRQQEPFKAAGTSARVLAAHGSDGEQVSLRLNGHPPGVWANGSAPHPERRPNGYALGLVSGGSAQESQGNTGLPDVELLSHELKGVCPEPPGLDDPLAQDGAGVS
# How it was run: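 Radioligand displacement on HEK293-derived membrane protein, cell-free; filter-based scintillation counting 1.5 hours after dosing, loss of signal vs DMSO. Single-point duplicate screen at 25 uM, actives retested in concentration series.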
# [18] = target: Caspase-3 (Homo sapiens) (UniProt P42574); assay: NVS_ENZ_hCASP3: NovaScreen (NVS) Enzymatic Assay for human Caspase 3 (CASP3) (AID 2283139)
# Caspase-3 (Homo sapiens), sequence (P42574 whole entry, looked up): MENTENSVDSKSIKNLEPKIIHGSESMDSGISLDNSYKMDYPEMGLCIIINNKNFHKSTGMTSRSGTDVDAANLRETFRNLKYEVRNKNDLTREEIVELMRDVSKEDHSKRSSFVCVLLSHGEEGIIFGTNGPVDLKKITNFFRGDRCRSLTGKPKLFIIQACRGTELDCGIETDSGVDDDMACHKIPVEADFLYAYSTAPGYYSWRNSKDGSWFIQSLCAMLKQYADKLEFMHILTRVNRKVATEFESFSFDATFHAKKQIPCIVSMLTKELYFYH
# How it was run: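 Recombinant human caspase-3 from E. coli with a fluorogenic substrate, read by fluorescence 1 h after dosing. Primary screen in duplicate at 25 uM. Actives (for example ≥30% inhibition) rerun as concentration-response up to 50 uM.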
# [19] = target: human Phosphodiesterase 5 (PDE5), PDE5A (gene 8654) (UniProt O76074); assay: NVS_ENZ_hPDE5: NovaScreen (NVS) Enzymatic Assay for human Phosphodiesterase 5 (PDE5) (AID 2283194)
# How it was run: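 Recombinant human PDE5 with specific substrate, read 1 h after dosing by fluorescence with electrophoretic mobility-shift separation of substrate and product. Initial single-concentration duplicate screen at 25 uM, actives followed in concentration series; loss of activity versus DMSO.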
# [20] = read-out: Tumor necrosis factor receptor superfamily member 6 (Homo sapiens) (UniProt P25445); assay: LTEA_HepaRG_FAS: Life Technologies and Expression Analysis (LTEA) Assay for Fas cell surface death receptor (FAS) using HepaRG (AID 2283447; active = hit-call score of the fitted dose curve at least 0.9, where 1 is the maximum; inactive = score below 0.9); details: mRNA level, 48 h; actives raise or lower the signal
# How it was run: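 Differentiated HepaRG cells in serum-free induction medium were exposed 48 h to 8 half-log concentrations up to 100 uM in 0.5% DMSO, in duplicate. FAS mRNA was measured by qRT-PCR normalised to ACTB, GAPDH and POLR2A; bidirectional fit versus DMSO.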
smiles,measurement,setting,value
Cc1cc(-n2nc3ccc(Cl)cc3n2)c(O)c(C(C)(C)C)c1,outcome,[1],inactive
same,outcome,[2],inactive
same,outcome,[3],inactive
CC1(C)S[C@@H]2[C@H](NC(=O)[C@H](N)c3ccccc3)C(=O)N2[C@H]1C(=O)O,AC50,[4],1.88 µM (active)
same,AC50,[5],8.24 µM (active)
same,outcome,[6],inactive
same,outcome,[7],inactive
same,outcome,[8],inactive
Cc1cc2nc3c(=O)[nH]c(=O)nc-3n(C[C@H](O)[C@H](O)[C@H](O)CO)c2cc1C,AC50,[9],94.2 µM (active)
CCCCC(CC)COC(=O)CS (stereo not given),AC50,[10],25 µM (active)
c1cc[c]([Bi]([c]2ccccc2)[c]2ccccc2)cc1,AC50,[11],16.3 µM (active)
same,outcome,[12],inactive
C=C1CC[C@H]2C[C@@H]1C2(C)C,outcome,[13],inactive
CC(C)CC(=O)O,outcome,[14],inactive
CCCCCCCCCC/C=C/C1CC(=O)OC1=O (stereo not given),AC50,[15],45.4 µM (active)
same,outcome,[16],inactive
CCC(C)(CCC(C)C)C(=O)O (stereo not given),outcome,[17],inactive
CCC(C)=NO,outcome,[18],inactive
same,outcome,[19],inactive
same,outcome,[20],inactive
